From PubChem BioAssay
BH1578 lux ind – quorum light induction in luxS cqsA deficient V. cholerae. V. cholerae BH1578 lux reporter, luminescence, 6 h. activation, % at 18.7 µM. 350,000 tested, 0.16% active. AID 588436; in the data active = activation mostly above about 9.7%, no sharp cut-off; inconclusive = no clear call, values can overlap the other calls; inactive = mostly below about 3.7%
PrP UTR inh – inhibition of PrP 5' UTR reporter expression; 340,000 tested, 0.35% active; cell-based PrP 5' UTR mRNA reporter, plate reader; inhibition, % (concentration not given with the values); AID 488862; in the data active = inhibition above about 52%; note: 0 = median of the neutral control wells
UGM FP inh – inhibitors of M. tuberculosis UDP-galactopyranose mutase; 320,000 tested, 0.06% active; purified UGM, fluorescence polarization probe displacement; inhibition, % at 10 µM; P9WIQ1; in the data active = inhibition above about 10%, passing the limit was not always enough; inconclusive = no clear call, values can overlap the other calls
Mtb bLac sens – beta-lactam sensitization of Mtb H37Rv | M. tuberculosis H37Rv growth with meropenem, percent inhibition | inhibition, % at 25 µM | 330,000 tested, 0.27% active; call rule not given here;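 note: growth measured after seven days incubation then overnight dye step; 0% = bacteria only wells and 100% = bacteria with antibiotic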
FadD28 binding – blocks FadD28 binding to the bisubstrate probe; fluorescence polarization; inhibition, % at 12.5 µM; 360,000 tested, 0.22% active; AID 588549; in the data active = inhibition above about 8.5%, passing the limit was not always enough; inconclusive = no clear call, values can overlap the other calls
Rv3671c inh – Rv3671c (M. tuberculosis) protease inhibition | inhibition, % at 5.96 µM | AID 2606 | P9WHR9 | 320,000 tested, 0.048% active; in the data active = inhibition above about 38%;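 note: extracellular domain of Rv3671c used as enzyme; 0% = enzyme with DMSO and 100% = no enzyme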
Target sequence (P9WHR9 whole entry, looked up, the tested form may be a part): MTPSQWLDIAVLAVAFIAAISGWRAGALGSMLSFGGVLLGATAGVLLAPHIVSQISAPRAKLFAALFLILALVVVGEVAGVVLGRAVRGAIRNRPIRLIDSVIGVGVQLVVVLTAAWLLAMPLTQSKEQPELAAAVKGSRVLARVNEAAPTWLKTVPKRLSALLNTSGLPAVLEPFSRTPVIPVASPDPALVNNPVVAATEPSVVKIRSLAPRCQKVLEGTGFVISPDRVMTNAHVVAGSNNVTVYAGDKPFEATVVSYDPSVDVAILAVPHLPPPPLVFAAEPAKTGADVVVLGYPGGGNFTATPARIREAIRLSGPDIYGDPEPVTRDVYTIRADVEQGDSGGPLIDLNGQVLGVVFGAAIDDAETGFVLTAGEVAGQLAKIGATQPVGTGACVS
PrP UTR cherry – prion 5' UTR mRNA inhibition, cherry-pick retest; shares compounds with PrP UTR inh; cell-based prion protein 5' UTR reporter, plate reader; inhibition, % at 2.5 µM; 1,100 tested, 48% active; AID 504592; in the data active = inhibition above about 54%; inconclusive = no clear call, values can overlap the other calls
Starred values were filed as active, the others as inactive; i = inactive; ? = inconclusive; nt = not tested or not shown. Hits are enriched below; roughly 0.76% of the tested compounds scored in any of these assays.

SMILES	BH1578 lux ind	PrP UTR inh	UGM FP inh	Mtb bLac sens	FadD28 binding	Rv3671c inh	PrP UTR cherry
C/C(=N\Nc1ccc(Cl)c(C(=O)O)c1)c1ccc2c(c1)OCO2	-0.2	-36.9	-2.1	-2.8	-3.2	6.8	nt
Cc1ccccc1N=Nc1c(O)n(C)c2ccccc12	-0.2	1.3	-1.3	0.9	0.2	3.8	nt
CC(=O)Nc1ccc(C(=O)N2CCCc3ccccc32)cc1	i	-27.5	1.6	-6.1	2.0	0.0	nt
O=[N+]([O-])c1cccc(C=NNc2ccc3ccccc3n2)c1O	0.9	55.9*	nt	nt	-3.1	nt	37.2
O=C(NCc1ccco1)c1ccc2c(c1)N(Cc1ccccc1)C(=O)CS2=O (stereo not drawn)	i	60.8*	0.0	?	-4.2	-10.6	15.4
CNC(=O)COC(=O)/C=C/c1ccc(F)cc1	3.0	-9.2	-2.2	5.8	-3.2	-2.2	nt
Cc1cc(C(=O)CSc2nnc3ccccn23)c(C)n1-c1ccccc1	1.9	66.8*	-2.3	2.5	-1.0	3.4	84.7*
Cc1[nH]c2ccccc2c1C(=O)C(=O)Nc1ccc2c(c1)OCO2	i	-45.5	0.4	-2.2	-1.2	-2.3	nt
Cc1cccc(NC(=O)CN2C(=O)N/C(=C/c3ccc(C)o3)C2=O)c1	-2.4	-10.4	1.0	-0.1	2.8	-1.8	nt
O=C(N/N=C/c1c[nH]c2ccccc12)c1[nH]c2ccc(Br)cc2c1-c1ccccc1	i	68.4*	nt	nt	-2.6	nt	87.5*
O=C(NCCN1C(=O)S/C(=C/c2cccnc2)C1=O)c1ccc(S(=O)(=O)N2CCCC2)cc1	nt	85.2*	nt	nt	-2.9	nt	-16.9
O=C(NNC1OC(CO)C(O)C(O)C1O)c1cccnc1 (stereo not drawn)	-1.4	-35.4	-0.6	-3.8	-3.0	-5.4	nt
CCOC(=O)C1=C(N)N(c2ccccc2)C(=O)C1	5.6	-12.0	1.0	8.8	-2.8	4.5	nt
CNC(=O)COC(=O)/C=C/c1cccc(F)c1	-0.4	57.9*	-3.9	47.9	-2.0	-2.4	-9.6
COc1cccc(NC(=S)N(Cc2ccc(C(=O)O)cc2)Cc2ccc(OC)c(OC)c2)c1	-0.3	4.1	4.6	0.2	-1.0	6.9	nt
CCOc1ncccc1C(=O)N1CCN(c2cccc(C)c2C)CC1	-0.1	70.0*	nt	nt	-0.1	nt	85.7*
Cc1c(C)c2ccc(OCC(=O)Nc3ccccn3)c(C)c2oc1=O	-0.2	92.9*	0.6	2.2	-0.8	9.7	94.2*
CC(=O)OCC(O)C1(O)CCC2C3CCC4=CC(=O)CCC4(C)C3C(O)CC21C (stereo not drawn)	-0.3	nt	nt	nt	-0.5	nt	nt
NC(CO)c1cn([C@@H](CCC(=O)O)C(=O)N2CCNCC2)nn1 (stereo partly drawn)	i	-11.0	3.3	-6.8	0.0	-1.2	nt
NC(=O)Nc1ccc(C(=O)OCC(=O)N(Cc2ccccc2)C2CCS(=O)(=O)C2)cc1 (stereo not drawn)	-0.2	-34.5	-0.7	2.5	-2.3	0.7	nt
CCCCn1c2nc3ccccc3nc2c2c(=O)n(-c3ccccc3)cnc21	1.2	-19.5	2.5	-3.6	-1.0	0.1	nt
CCOC(=O)c1ccc(NC(=O)Nc2ccon2)cc1	i	66.2*	-3.2	3.6	-4.7	10.0	78.8*
COc1ccc(CN(C)CC(=O)Nc2ccccc2C(F)(F)F)c(OC)c1	-0.2	-36.3	6.1	9.1	-4.2	4.6	nt
CC(C)(C(=O)N1CCC1(C)C(=O)NS(=O)(=O)c1ccc(Cl)s1)c1ccccc1 (stereo not drawn)	i	nt	nt	nt	-5.0	nt	nt
FC(F)(F)c1ccccc1-n1ccnc1	0.5	59.5*	-1.9	-1.1	-1.0	-6.1	-0.1
SMILES	BH1578 lux ind	PrP UTR inh	UGM FP inh	Mtb bLac sens	FadD28 binding	Rv3671c inh	PrP UTR cherry
COc1ccc(C(NC(=O)c2cccnc2)c2cc(Cl)c3cccnc3c2O)cc1OC (stereo not drawn)	nt	88.7*	-1.8	-6.8	1.2	1.4	30.4
N=c1oc2ccccc2cc1C(=O)Nc1ccc(F)cc1	i	nt	-5.3	3.1	0.0	nt	nt
NNC(=S)NC1CC2CC1C1C=CCC21 (stereo not drawn)	i	-7.2	1.4	nt	0.7	2.3	nt
O=C(C(=O)N1CCN(c2cccc(Cl)c2)CC1)c1c[nH]c2ccccc12	i	-6.3	2.5	-4.3	-0.3	-10.6	nt
Clc1ccc(CON/C=N/c2ncnc3sccc23)c(Cl)c1	-0.8	-15.2	-1.7	-9.2	-5.8	-7.6	nt
Cc1ccc(Sc2c(CO)c(-c3ccccc3)nn2C)cc1	-0.4	73.1*	1.3	5.3	-2.6	-4.2	84.4*
Cc1c(C(=O)N/N=C/c2ccc(Cl)cc2)[nH]c2ccc(Cl)cc12	i	61.2*	-1.4	5.6	-1.6	-18.7	78.2*
CCc1ccc(C(=O)OCC(=O)N2CCCCCC2)cc1	3.1	-28.3	1.4	1.0	nt	-10.4	nt
COc1cc(OC)cc(-c2cc3nc(C)c(CCC(=O)O)c(C)n3n2)c1	-0.1	54.3*	0.1	5.5	-7.0	-3.8	57.0*
COc1ccccc1NC(=O)COC(=O)C1CCCC1	i	0.0	-1.9	5.7	-2.7	-1.8	nt
CC1CCN(C(=O)c2ccc(COc3ccccc3Cl)o2)CC1	-1.0	76.5*	4.8	10.3	-0.4	1.0	-6.2
COc1ccc(C(C)=O)cc1CSc1nc2cc(Cl)ccc2o1	i	57.2*	2.5	1.1	-1.9	2.0	-62.3
CC1(C)C(=O)N(CCN2CCC(C(=O)c3ccc(F)cc3)CC2)c2ccccc21	-0.3	52.7*	3.9	-7.9	0.4	4.0	-22.1
CCOC(=O)OC(C)OC(=O)[C@@H]1N2C(=O)[C@@H](NC(=O)[C@H](N)c3ccccc3)[C@H]2SC1(C)C (stereo partly drawn)	-0.5	54.5*	-2.4	-1.7	-2.9	-0.9	-8.2
CCOc1ccc(-c2cc(N)n(S(=O)(=O)c3ccc(OC)c(OC)c3)n2)cc1	-0.2	-26.8	2.9	-4.9	-2.6	7.7	nt
COc1ccc2nc(NCCNC(=S)NCCCN3CCOCC3)c(C#N)cc2c1	i	78.4*	-1.2	-9.7	-2.4	3.8	?
N#C/C(=C\c1ccc(O)c(O)c1)C(=O)c1ccc(O)c(O)c1	-5.8	-16.4	0.6	9.1	4.6	2.4	nt
O=c1c2ccccc2[nH]c(=S)n1CC1CCCO1 (stereo not drawn)	-0.9	-17.0	nt	5.0	-0.3	-8.5	nt
COc1ccccc1N1C(=O)C2C(C(=O)c3ccccc3)=NN(c3ccc(C)cc3)C2C1=O (stereo not drawn)	-0.4	nt	7.6	-3.1	-1.1	-15.7	nt
N=C(N)SCP(=O)(c1ccccc1)c1ccccc1	-0.7	63.6*	-1.8	6.6	-2.3	-3.1	3.3
